Most compounds without a hit are left out; they make up all but 15% or so of the library.
12-LOX inh – inhibitors of human 12S-lipoxygenase ALOX12 | P18054 | purified 12hLO, xylenol orange hydroperoxide absorbance | Potency, µM (highest dose often 108 µM), for inactives: at the highest dose activity change, negative = inhibition, hits mostly inhibitors | 1.1% of 580,000 active
Target sequence (P18054 whole entry, looked up): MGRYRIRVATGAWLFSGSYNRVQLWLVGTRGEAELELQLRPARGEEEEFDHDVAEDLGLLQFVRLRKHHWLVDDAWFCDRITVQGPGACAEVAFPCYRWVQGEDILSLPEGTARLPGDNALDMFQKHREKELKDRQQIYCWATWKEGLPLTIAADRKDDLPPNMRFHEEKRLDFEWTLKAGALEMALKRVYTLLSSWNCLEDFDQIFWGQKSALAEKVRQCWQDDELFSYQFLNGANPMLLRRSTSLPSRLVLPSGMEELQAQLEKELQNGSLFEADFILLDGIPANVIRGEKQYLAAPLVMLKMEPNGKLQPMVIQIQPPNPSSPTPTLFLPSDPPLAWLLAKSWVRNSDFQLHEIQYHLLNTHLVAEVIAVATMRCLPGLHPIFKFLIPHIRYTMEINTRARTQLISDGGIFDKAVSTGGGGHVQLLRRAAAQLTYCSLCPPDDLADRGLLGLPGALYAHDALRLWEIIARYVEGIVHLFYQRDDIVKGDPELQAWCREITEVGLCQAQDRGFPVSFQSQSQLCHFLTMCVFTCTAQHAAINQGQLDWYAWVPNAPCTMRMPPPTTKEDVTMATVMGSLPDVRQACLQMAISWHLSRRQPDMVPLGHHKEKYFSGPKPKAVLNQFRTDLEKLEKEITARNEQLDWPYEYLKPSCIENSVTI
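Purified human 12hLO (150 nM final) in 25 mM Hepes, 0.01% Triton X-100, pH 7.0 was preincubated 15 min at room temperature with compound. Then 40 uM arachidonic acid was added, 30 min. Hydroperoxide was read by Fe-XO absorbance ratio 573/405 nm.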
VP16 counter – inhibits Gal4-VP16 luciferase reporter, ROR gamma counter-screen; Drosophila S2 Gal4-VP16 UAS-luciferase, luminescence, 20 h; Potency, µM (highest dose often 53.6 µM), inactives show at the top dose activity, negative = inhibition, most hits filed as inhibitors; 3.5% of 310,000 active; AID 2546;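 further: Gal4-VP16 expression switched on by copper sulfate through the metallothionein promoter; nearly all actives have a fitted effect of over 50% in size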
ELG1 DNA repair – ELG1-dependent DNA repair inhibition | HEK293T ELG1-luciferase reporter, luminescence, 16 h; DNA damage induced by 5-fluorouridine | Potency, µM (highest dose often 46.1 µM), for inactives: top-dose activity change, negative = inhibition, hits mostly inhibitors | 2.3% of 330,000 active; further: nearly all actives have a fitted effect of over 55% in size
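5-Fluorouridine DNA damage + compound/DMSO, 2,000 cells/well, 16 h, 37 °C/5% CO2. ONE-Glo, 30 min RT, luminescence. Readout = decrease in reporter signal.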
DT40 TDP1 no CPT – qHTS for Inhibitors of human tyrosyl-DNA phosphodiesterase 1 (TDP1): qHTS in cells in absence of CPT; DT40 Tdp1-/- hTDP1 cells, no CPT, ATP luminescence, 48 h; Potency, µM (series often up to 46.2 µM), for inactives: at the top dose activity change, negative = growth inhibition, most hits filed as inhibitors; 15% of 420,000 active; AID 686978, 2013; further: nearly all actives have a fitted effect of over 55% in size
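Luminescent ATP content (CellTiter-Glo) served as the growth readout. Knockout chicken DT40 cells expressing human TDP1 were exposed to compounds without camptothecin for a minimum 48 hr at 37 °C.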
RORg inh – inhibitors of mouse ROR gamma transcriptional activity. P51450. Drosophila S2 Gal4-RORgamma UAS-luciferase reporter, 20 h. Potency, µM (titrated, usually from 53.6 µM), for the others: top-dose activity change, negative = inhibition, hits mostly inhibitors. 5.4% of 310,000 active. AID 2551; further: nearly all actives have a fitted effect of over 60% in size
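Drosophila Schneider cells stably carrying a metallothionein-driven Gal4 DBD–ROR gamma fusion and a UAS-Photinus luciferase reporter were exposed to compound for 1 hr, then induced with copper sulfate (700 uM final) for 20 hr at ambient temperature before luminescence reading.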
TDP1 cell CPT – DT40-hTDP1 cell growth loss with CPT. chicken DT40 Tdp1-/-;hTDP1 cells + 20 nM CPT, ATP luminescence, 48 h. Potency, µM (series often up to 46.2 µM), without a hit: at the highest dose activity change, negative = growth inhibition, most hits filed as inhibitors. 12% of 420,000 active. AID 686979; further: nearly all actives have a fitted effect of over 55% in size
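Cell growth measured by CellTiter-Glo luminescence after a minimum 48 h, 37 C compound exposure with 20 nM CPT in Tdp1-knockout DT40 cells stably expressing hTDP1, seeded 400/well; qHTS titration format.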
Starred values were filed as active, the others as inactive; ? = inconclusive; . = no result shown; [ ] = remark or other dose. The call rests on the fitted dose curve; in most records, active means well fitted curve in the direction sought with a large enough effect; inconclusive means small, poorly fitted or top-dose-only effect, or another doubt; inactive means no such curve, though single readings can be large; an effect the other way counts as inactive or inconclusive. On the % scale 0 is the no-effect control and ±100 the full control effect; potency means the concentration at half of the fitted maximal effect.

SMILES	12-LOX inh	VP16 counter	ELG1 DNA repair	DT40 TDP1 no CPT	RORg inh	TDP1 cell CPT
C=CC[C@H]1CC(Cc2ccccc2)=C[C@H](CC=C)N1	?	4%	0%	18µM*	-25%	16µM*
C=CCSc1nc2ccccc2n1C(=O)/C=C/c1cc(OC)c(OC)c(OC)c1	4%	5µM*	?	2.1µM*	3.5µM*	2.3µM*
CC1=C(C(=O)Nc2ccc(CC(=O)NCc3ccc(OC(C)C)cc3)cc2)SCCO1	-13%	-14%	?	0.18µM*	-11%	0.16µM*
COc1ccc(-n2cc(CNCC3CCOCC3)c(-c3cccc(F)c3)n2)cc1	-12%	-10%	4%	16µM*	0%	?
COc1cccc(NC(=O)c2sc3nc(C)c(C(=O)Nc4ccc(C)cc4C)c(-c4ccc(C)o4)c3c2N)c1	-7%	.	.	6.5µM*	.	10µM*
CCn1c(/C=C/c2ccccc2[N+](=O)[O-])nc2ccccc2c1=O	17%	-8%	?	?	-25%	?
CCn1cnc2cc(NCc3nc4ccccc4n3Cc3ccccc3)ccc21	13%	?	?	?	-5%	15µM*
O=C(/C=C\c1ccccc1)NCC(=O)N/N=C/c1ccc(O)cc1O	.	-13%	-6%	8.2µM*	-39%	21µM*
Cc1ccc(C)c(NC(=O)Cc2ccc(S(=O)(=O)N3CCCCC3)s2)c1	-26%	-9%	-15%	?	?	-7%
O=C(c1ccco1)N1CCN(C/C=C/c2ccccc2)CC1	40%	-4%	18%	?	17%	-13%
Cc1nc2c(c(C)nn2-c2ccccc2)c(C)c1CCC(=O)Nc1ccccc1	-2%	.	.	-22%	.	-11%
Cc1ccc(OCc2cc(C(=O)N(C)Cc3ccccn3)no2)cn1	25%	.	.	.	.	.
CC1CCN(C(CNC(=O)c2ccccc2SC(F)F)c2cccs2)CC1 (configuration not stated)	32µM*	.	.	.	.	.
CCC(C)(C)NC(=O)c1ccc(C(=O)O)cc1	-4%	.	.	.	.	.
O=C(N/C(=C/C=C/c1ccccc1)C(=O)N1CCCCC1)c1ccc([N+](=O)[O-])cc1	-21%	1%	23µM*	?	-4%	?
COc1ccc(/C=C/C(=O)c2cc(F)ccc2OC(=O)c2ccc(OC)c(OC)c2)cc1OC	-15%	?	15µM*	-69%	8.9µM*	?
CC(C)c1ccc(C2C3=C(COC3=O)Nc3c2c(=O)n(C)c(=O)n3C)cc1 (configuration not stated)	-1%	.	.	.	.	.
O=C(CCCN1C(=O)/C(=C/c2ccccc2Cl)SC1=S)NNC(=O)c1ccccc1	5%	7.1µM*	-16%	16µM*	3.2µM*	18µM*
CCN(CC)S(=O)(=O)c1ccc(C(=O)Nc2nc3c(Cl)cc(Cl)cc3s2)cc1	0%	.	.	16µM*	.	?
O=C(C1CCN(c2ncnc3c2nc2n3CCCCC2)CC1)N1CCN(c2ccccc2)CC1	-9%	.	.	21µM*	.	?
O=C(CC1SCCNC1=O)Nc1cc(Cl)ccc1Cl (configuration not stated)	-29%	.	.	.	.	.
Cc1ccc(C)c(S(=O)(=O)Nc2ccc(O)c(Sc3ncn[nH]3)c2)c1	-10%	-17%	3%	13%	?	-18%
CCn1cc(S(=O)(=O)N2CCC3(CC2)CC(N(C)Cc2ccccc2)CCO3)cn1 (configuration not stated)	16%	.	.	.	.	.
Cn1cc(C(=O)NCc2ccc(F)cc2)c(=O)c2cc(S(=O)(=O)N3CCCCC3)ccc21	-25%	-2%	?	16µM*	25%	23µM*
OCc1nc2ccccc2n1CC(O)Cn1ccc2ccccc21 (configuration not stated)	0%	?	-28%	13µM*	?	16µM*
SMILES	12-LOX inh	VP16 counter	ELG1 DNA repair	DT40 TDP1 no CPT	RORg inh	TDP1 cell CPT
CCN1CCSc2ccc(C(=O)NCc3ccc(F)cc3)cc21	0%	.	.	.	.	.
COc1ccc(-c2cc(C(=O)NCC3CC3)c3c(C)nn(-c4ccccc4)c3n2)cc1	2%[6.33 µM]	.	.	.	.	.
CCOc1ccc(NC(=S)N2CCN(CCN3C(=O)c4cccc5cccc(c45)C3=O)CC2)cc1	-16%	-4%	-16%	26µM*	-32%	?
CC(=O)Nc1cccc(NC(=O)c2ccc3c(c2)NC(=O)CS3)c1	-30%	.	.	.	.	.
CCOC(=O)c1nn(-c2ccccc2)c(=O)c2c(N)scc12	35µM*	4%	-17%	15µM*	6%	8.2µM*
Cc1ccc(CNc2nc(C)nc3sc4c(c23)CCC4)cc1	-4%	-28%	?	18µM*	-16%	23µM*
COc1ccc(-c2nn(-c3ccccc3)cc2CNC[C@H]2O[C@@H](n3cnc4c(N)ncnc43)[C@H](O)[C@@H]2O)cc1	0%	.	?	-15%	.	-11%
COc1ccc(N2C(=O)CSC23CCCCC3)cc1	-12%	-7%	-5%	?	-18%	-13%
COc1ccc([C@H]2CC(=O)C=C(c3ccc4[nH]ccc4c3)C2)cc1OC	?	.	-28%	?	.	?
Cc1noc(C)c1S(=O)(=O)N1CC(N(Cc2cccnc2)CC(C)C)C1	67%	.	.	.	.	.
COc1cc2cc(C(=O)N/N=C/c3ccccc3Cl)[nH]c2cc1OC	0%	-7%	?	23µM*	0%	?
CCOc1cc(/C=C2/NC(=O)NC2=O)ccc1OCc1ccc(Cl)cc1	26%	.	.	.	.	.
CC(C)C[C@H](NC(=O)c1nc[nH]c1C(=O)N1CCN(C(=O)OC(C)(C)C)CC1)C(=O)OC(C)(C)C	6%	?	-6%	?	2.8µM*	?
COc1ccc(C(CC(=O)N2CCCC(C)C2)c2c(O)cc(OC)cc2OC)cc1 (configuration not stated)	0%	14%	?	-16%	2µM*	?
COc1cc(OC)cc(C(=O)N2CCC[C@H]2c2nc(-c3ccc(C)cc3)no2)c1	46%	.	.	.	.	.
Cc1sc(NC(=S)Nc2ccc(F)cc2)c(C(N)=O)c1C	?	11µM*	0%	-1%	8.9µM*	28%
O=C(NCc1ccccn1)c1ccc(-c2ccccc2)cc1	30%	-4%	?	-1%	21%	13%
O=C(NCc1ccccn1)c1c(-c2ccccc2)sc2ccccc12	-2%	.	-10%	?	.	23µM*
